MEP2-GFP yeast = modulators of TOR pathway MEP2-GFP in S. cerevisiae | AID 2016 | 0.51% of 330,000 active | GFP response vs DMSO, % at 10 µM | S. cerevisiae MEP2-GFP strain, flow cytometry GFP, 3 h; 100% = DMSO control level;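 active = GFP response versus DMSO above a set limit, roughly screen mean plus 3 SD, cut at about 180% in these data; inconclusive = fewer than 70 cells counted for a yeast strain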;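 also: median GFP fluorescence of the barcode-gated MEP2-GFP cells per well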
RPL19A TOR yeast = modulators of TOR pathway RPL19A-GFP in S. cerevisiae | S. cerevisiae RPL19A-GFP strain, flow cytometry, 3 h; stronger effect = lower value | percent response vs DMSO, % at 10 µM | 0.3% of 330,000 active;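 active = percent response vs DMSO below 50%; inconclusive = fewer than 70 events counted for the yeast strain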;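 also: median channel GFP fluorescence of the barcoded RPL19A-GFP strain; ratio of sample median GFP to plate DMSO average so 100% = DMSO; lower means less RPL19A-GFP as with rapamycin TOR inhibition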
AGP1 TOR yeast = modulators of TOR pathway AGP1-GFP in S. cerevisiae; S. cerevisiae AGP1-GFP multiplex flow cytometry, 3 h; GFP as percent of DMSO wells; GFP response vs DMSO, % at 10 µM; 0.02% of 320,000 active; AID 2066;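 active = GFP response relative to DMSO above a set limit, near screen average plus 3 SD, cut at about 150% in these data; inconclusive = fewer than 70 cells counted for the yeast strain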;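 also: median GFP channel fluorescence of the gated AGP1 strain per well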
LAP4 TOR yeast = modulators of TOR pathway LAP4-GFP in S. cerevisiae; S. cerevisiae LAP4-GFP multiplex, flow cytometry GFP, 3 h; median GFP as percent of DMSO wells; GFP response vs DMSO, % at 10 µM; 0.34% of 320,000 active;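 active = GFP response vs DMSO above a set limit, about the screen mean plus 3 SD, cut at about 150% in these data; inconclusive = under 70 cell events counted for the yeast strain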
CIT2 TOR yeast = modulators of TOR pathway CIT2-GFP in S. cerevisiae | S. cerevisiae CIT2-GFP strain, flow cytometry, 3 h; 100 means same as DMSO wells | 0.065% of 320,000 active | GFP response vs DMSO, % at 10 µM;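 active = GFP response relative to DMSO above a set limit, near the screen mean plus 3 SD, cut at about 150% in these data; inconclusive = Fewer than 70 cells measured for a yeast strain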;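 also: ratio of well median GFP fluorescence to mean of DMSO wells on the plate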
* hit, by the source's call; ? = inconclusive; nt = not tested or not shown; [ ] = another dose, or the depositor's remark. Shown are actives, neighbours in structure and some others; about 0.92% of the full set was active somewhere.

SMILES	MEP2-GFP yeast	RPL19A TOR yeast	AGP1 TOR yeast	LAP4 TOR yeast	CIT2 TOR yeast
C=CCn1c(O)c2ccc(C(=O)N=NC(=O)COc3ccccc3F)cc2c1O	103	102	111	107	108
COc1ccccc1NC(=O)c1cc(S(=O)(=O)NC2CCCC2)ccc1F	266*[may fluoresce violet]	39*[may fluoresce violet]	?	59	?
N=c1c(C(=O)NCC2CCCO2)cc2c(=O)n3ccccc3nc2n1Cc1cccnc1 (configuration not stated)	?	14*[may fluoresce violet]	?	?	?
O=C1CNC(=S)N1Cc1ccc(F)cc1	359*[may fluoresce violet]	45*[may fluoresce violet]	?	113	?
CN1C(=O)/C(=C/c2ccc(-c3ccccc3[N+](=O)[O-])o2)SC1=Nc1ccc(Cl)c(C(=O)O)c1	126	41*[may fluoresce violet]	?	60	?
Cc1ccc(S(=O)(=O)NCCC(=O)NCc2cccnc2)cc1	97	100	99	104	97
COCCCNC(=O)c1ccc2c3c(onc13)-c1ccccc1C2=O	97	73	84	190*	105
O=C(O)c1ccccc1OCCOCCOc1ccccc1C(=O)O	147	44*[may fluoresce violet]	24	80	?
COc1ccc(-c2cc(C)no2)cc1S(=O)(=O)NCCCN1CCCCCC1	104	102	103	102	98
NC(=O)c1ccc(-n2nnnc2SCC(=O)Nc2ccccc2F)cc1	107	103	100	88	103
N#Cc1c(N)nc(SCc2ccccc2)c(C#N)c1-c1ccco1	?	17*[may fluoresce violet]	?	?	?
Nc1c(C(=O)CSc2nnc(Cc3ccccc3)o2)c(=O)[nH]c(=O)n1C1CC1	105	102	101	107	91
COc1cc(/C=N/n2cnnc2)ccc1OCc1ccccc1	112	104	111	94	109
Cc1ccc(NC(=O)CSCC(=O)Nc2ccccc2N2CCCC2)cc1	92	87	91	90	91
CC(O)C(NC(=O)OCc1ccccc1)C(=O)OCc1ccccc1 (configuration not stated)	96	95	101	97	92
Cn1nc(-c2ccccc2)c2ncc(C(F)(F)F)cc21	99	97	102	103	104
CCN(CC)C(=O)c1ccc(-c2cccs2)s1	73	85	72	184*	52
OCCN1CCN(c2ncnc3sc(-c4ccccc4)cc23)CC1	98	96	93	101	91
COC(=O)C1=CN(Cc2ccc(OC)cc2)C=C(C(=O)OC)C1c1ccsc1	257*[may fluoresce violet]	59	28	99	?
O=C(NCc1n[nH]c(=S)n1-c1ccc(Br)cc1)c1ccc(S(=O)(=O)N2CCCCC2)cc1	109	102	103	97	105
CC(C)(C)C(=O)NCCc1nc(-c2ccccc2)no1	106	100	108	97	99
C(=N\Nc1ccccn1)/c1c[nH]c2ccccc12	207*	68	27	115	103
O=C(c1ccc(S(=O)(=O)Nc2ccc(F)cc2)cc1)N1CCN(c2ccccn2)CC1	93	94	96	89	97
Cc1cc(C)cc(NC(=O)Cn2nnc(C(=O)NCc3ccco3)c2N)c1	107	105	111	108	109
O=C(Nc1ccc(Cl)cc1)C1CC=CCC1C(=O)OCC(F)(F)C(F)F (configuration not stated)	266*[may fluoresce violet]	37*[may fluoresce violet]	25	118	?
SMILES	MEP2-GFP yeast	RPL19A TOR yeast	AGP1 TOR yeast	LAP4 TOR yeast	CIT2 TOR yeast
O=C(O)C1CCC(NSc2ccccc2[N+](=O)[O-])CC1 (configuration not stated)	96	90	90	199*	96
CCOC(=O)c1ccc(Nc2ncnc3c2cnn3C)cc1	106	98	104	112	96
Cc1cccc(-n2c(SCC(=O)NCC3CCCO3)nc3ccccc3c2=O)c1C (configuration not stated)	97	93	93	82	84
Cc1nc2ccccc2n1CCC(=O)O	110	99	103	97	104
CCOC(=O)Cn1c(CN2CCOCC2)nc2c1c(=O)[nH]c(=O)n2C	97	93	98	96	112
CCOC(=O)c1cnc2c(OC)cccc2c1Nc1ccc2c(c1)OCCO2	100	100	91	96	91
N#Cc1ccc(-c2nc3ccc(Br)cc3c(=O)n2O)cc1	96	85	87	131	80
Cc1cccc(/C(N)=N/OC(=O)C23CC4CC(CC(C4)C2)C3)c1	87	93	54	119	154*
CCOc1ccccc1NC(=O)NCc1cccnc1	271*[may fluoresce violet]	18*[may fluoresce violet]	?	69	?
COc1cccc(OCc2nnc(SCC(=O)OC3CCCCC3)n2C)c1	228*[may fluoresce violet]	63	?	90	?
COc1ccc2c(c1)C=Cc1ccccc1O2	92	96	96	150*	89
O=C(NCc1ccccc1)c1ccc(-c2ccc(F)cc2)o1	105	108	nt	101	107
CCCC1(C(=O)OC)NC(c2ccco2)C2C(=O)N(c3ccc(C)cc3)C(=O)C21 (configuration not stated)	333*[may fluoresce violet]	37*[may fluoresce violet]	?	91	nt
O=C(NCCc1ccccc1)C1CCC(Cn2c(=O)c3ccccc3n(Cc3cccc(F)c3)c2=O)CC1 (configuration not stated)	107	102	94	95	97
CCN(Cc1ccccc1)S(=O)(=O)c1ccc(C(=O)Nc2nnc(C)o2)cc1	104	94	101	188*	92
Cc1ccc(S(=O)(=O)Nc2cc(Cl)c(O)c3ncccc23)cc1	97	103	99	154*	103
O=[N+]([O-])c1cc2cccnc2c2ncccc12	102	102	104	109	102
Cc1cc(C)c(C)c(S(=O)(=O)N2CCN(C(=O)CNC(=O)c3ccco3)CC2)c1C	99	99	103	105	107
COc1ccc(-c2nc3ccccc3c(=O)n2CCCN2CCOCC2)cc1	109	104	105	113	108
O=C(NNC(=O)c1ccccc1F)c1cccc(S(=O)(=O)N2CCc3ccccc32)c1	103	100	106	104	102
CC(=O)NCCc1nc2cc(NC(=O)c3ccccc3Cl)ccc2n1C	101	101	96	90	102
c1cc2c(cc1C1CCCCC1)c1c3n2CCCNC3CCC1 (configuration not stated)	130	74	70	188*	72

Screening results (PubChem)
